# Hits are enriched below; roughly 9.3% of the tested compounds scored in any of these assays.
# VACV Venus inh: qHTS for Stage-Specific Inhibitors of Vaccinia Orthopoxvirus: Venus Reporter Primary qHTS. 330,000 tested, 0.46% active. Potency, µM (highest dose often 36.5 µM), for the others: at the top dose activity change, negative = inhibition, actives largely listed as inhibitors. Vaccinia virus Venus reporter expression, fluorescence; calls by dose curve; tested in A549 cells; also: potency is read from the fitted curve at half-maximal effect; nearly all actives have a fitted effect of over 30% in size
# HCMV antiviral: qHTS Assay for inhibitors of the human cytomegalovirus (HCMV); HFF cells, HCMV-luciferase reporter, 72 h; active compounds read low; activity change, negative = inhibition, % at 57.5 µM; 410,000 tested, 4.5% active; AID 1259415, 2018; in the data active = activity change below about -60%; inconclusive = no clear call, values can overlap the other calls; inactive = above about -39%
#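 Screen run at 2 compound doses on HFFs infected with reporter HCMV, MOI 1 PFU/cell. Luciferase activity from cell lysates at 72 h post infection gave inhibition relative to buffer-only and Salinomycin wells.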
# Sm TGR inh: qHTS Assay for the Inhibitors of Schistosoma Mansoni Peroxiredoxins; Potency, µM (series often up to 114 µM), for inactives: at the top dose activity change, negative = inhibition, hits mostly inhibitors; purified TGR, DTNB reduction, TNB absorbance 405 nm; 360,000 tested, 3% active; also: potency is read from the fitted curve at half-maximal effect; nearly all actives have a fitted effect of over 60% in size
#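 Kinetic colorimetric format: TGR-catalysed, NADPH-driven DTNB reduction monitored via TNB absorbance. Enzyme dispensed at 20 nM; compound exposure 15 min at room temperature before reaction start.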
# HCV inh: qHTS Assay for Inhibitors of Hepatitis C Virus (HCV); Huh7.5.1 HCVcc-Cre infection, luciferase reporter, 44 h; Potency, µM (doses to about 41.8 µM), for inactives: at the top dose activity change, negative = inhibition, actives largely listed as inhibitors; 340,000 tested, 3.4% active; AID 651820, 2012; also: potency is read from the fitted curve at half-maximal effect
#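 1,000 cells/well; 4 h culture; + compound; + HCVcc-Cre (~0.5 moi); 44 h; luciferase substrate, RT 15 min; read 15 sec.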
# Vaccinia mCherry: qHTS for Stage-Specific Inhibitors of Vaccinia Orthopoxvirus: mCherry Reporter Primary qHTS; 310,000 tested, 0.63% active; AID 720579, 2013; Potency, µM (highest dose often 36.5 µM), for the others: top-dose activity change, negative = inhibition, usual class: inhibitors; Vaccinia virus mCherry reporter infection, fluorescence; calls by dose curve; tested in A549 cells; also: potency is read from the fitted curve at half-maximal effect; nearly all actives have a fitted effect of over 35% in size
# FMDV inh: High Throughput Screening for Foot and Mouth Disease Virus Antivirals; FMDV antiviral cell-based qHTS; Potency, µM (titrated, usually from 57.9 µM), for the others: at the highest dose activity change, negative = inhibition, usual class: inhibitors; 410,000 tested, 1.2% active; AID 1159524, 2015; calls by dose curve; tested in HEK293T cells; also: read-out not given here; potency is read from the fitted curve at half-maximal effect; nearly all actives have a fitted effect of over 45% in size
# Numbers without * were called inactive; i = inactive; u = inconclusive; x = no result shown; ! = not active in a repeat; [ ] = remark or other dose. Unless noted, calls follow the shape of the dose curve; as a rule, active = well fitted curve in the direction sought with a large enough effect; inconclusive = small, poorly fitted or top-dose-only effect, or another doubt; inactive = no such curve, though single readings can be large; an effect the other way counts as inactive or inconclusive. % is scaled to controls: 0 for no effect and ±100 for the full control effect.
SMILES,VACV Venus inh,HCMV antiviral,Sm TGR inh,HCV inh,Vaccinia mCherry,FMDV inh
CCN(CC)CCOc1ccc(/C(=C(\Cl)c2ccccc2)c2ccccc2)cc1,u,-18,0%,11µM*,u,u
COc1cc(NC(=O)OCc2ccccc2)c2ncccc2c1,-21%,6,x,14µM*,-28%,-9%
CC(=O)c1ccc(NC(=O)c2cc(S(=O)(=O)N3CCOCC3)ccc2C)cc1,1%,-15,-12%,-22%,-4%,u
COc1cc2c(cc1NC(=O)Nc1ccc(C)cc1)oc1ccccc12,-10%,22,-1%,u,-25%,10%
COc1ccc(CCNC(=O)c2cccc(S(=O)(=O)N3CCc4ccccc4C3)c2)cc1,x,-3,-1%,14µM*,x,u
CCOC(=O)c1c(NC(C)=O)sc2c(O)c(Br)cc(Br)c12,-3%,u,40µM*,-5%,-23%,-8%
COc1cc(-c2ccc(NC(=O)NC3CC3)c(OC)c2)ccc1NC(=O)NC1CC1,x,-77*,-5%,x,x,x
O=c1[nH]c(C2CCN(S(=O)(=O)/C=C/c3ccccc3)CC2)nc2c1nnn2Cc1ccc(F)cc1,-23%,40,8%,-17%,u,1%
CCNc1nc(OC)nc(SCC(=O)Nc2ccccc2)n1,x,7,0%,u,x,-7%
COCCn1nnnc1CN(CCCN1CCOCC1)Cc1cc2c(C)ccc(C)c2[nH]c1=O,0%,42,13µM*,-1%,x,-11%
Cc1c(C(=O)Nc2nc(-c3ccccn3)cs2)oc2ccccc12,x,x,-5%,2.8µM*,x,1%
CCc1c(C)sc(NC(=S)N2CCN(S(C)(=O)=O)CC2)c1C(=O)OC,x,6,101%,-20%,x,u
O=C1CC2(CCCCC2)CC(=O)N1CCc1ccccc1,-13%,-13,x,6%,-3%,32%
O=C(COc1ccccc1F)NNC(=O)Cn1c(=O)cnc2ccccc21,x,0,1%,u,x,-1%
CCCCN(C(=O)c1cccc(-n2cnnn2)c1)c1c(N)n(CCCC)c(=O)[nH]c1=O,-13%,-13,x,x,0%,3%
CCOC(=O)c1cccc(NC(=O)c2cc3c(-c4cccc(OC)c4)nn(C)c3s2)c1,-3%,-7,12%,x,-2%,u
NC(=O)CSc1nc(-c2ccccc2)nc2ccccc12,x,-9,-6%,u,x,0%
CCC1CCCCN1CCCNC(=O)Cn1cnc2sc(C)c(S(=O)(=O)N3CCC(C)CC3)c2c1=O (configuration not stated),1%,-1,-15%,-6%,-8%,10%
COCCNc1nc(CSc2ccccc2)nc2sc(C)c(C)c12,-23%,-70*,1%,25µM*,i,0%
Cc1nn2c3c(cnc2c1-c1ccccc1)C(=O)CC(c1ccco1)C3 (configuration not stated),x,-27,35µM*,-14%,x,-9%
CN1CCN(CCNC(=O)c2cnn(-c3ccc(Cl)cc3)c2C2CCN(C(=O)OC(C)(C)C)CC2)CC1,-8%,-18,5%,x,-16%,-19%
COc1ccc(-c2nc3ccc(C)cn3c2NCc2ccccc2)cc1SC1CCCCC1,u,x,-14%,u,i,20µM*
O=C1NC[C@H](Cc2ccccc2)N(C[C@@H]2CCCN2C[C@H](Cc2ccc(O)cc2)N2C[C@H](Cc3ccc(O)cc3)N(CCc3ccccc3)C(=O)C2=O)C1=O,-8%,-16,x,x,0%,-3%
CCOC(=O)N1CCC(NC(=O)c2c(C)nn(-c3ccc(C)cc3)c2-n2cccc2)CC1,-4%,-16,2%,x,i,-30%
COc1ccc2cc(C#N)c(Nc3cccc(F)c3)nc2c1,-6%,1,4%,-13%,-21%,-19%
SMILES,VACV Venus inh,HCMV antiviral,Sm TGR inh,HCV inh,Vaccinia mCherry,FMDV inh
Nc1ccc(Br)cc1Br,-10%,-12,11%,-1%,i,65%
C=C1C(=O)O[C@@H]2[C@H]1[C@@H](OC(=O)/C(C)=C/C)C/C(C)=C\C(=O)/C=C(\C)[C@@H]2O,11µM*,-98*,5.6µM*,11µM*,u,28µM*
N=c1c2c(n(Cc3ccc(Cl)c(Cl)c3)c3c1CCC3)CCCC2,u,-86*,5%,u,x,u
COc1ccc(CN(C)c2ncnc3sccc23)c(OC)c1OC,u,u,-19%,11µM*,-5%,u
CCC(C(N)=NCCc1ccc(OC)c(OC)c1)c1ccccc1 (configuration not stated),x,104,0%,1%,x,-22%
O=c1c2ccccc2oc2cc(-c3ccc4[nH]ccc4c3)ccc12,-29%,33,x,u,u,52%
CSc1oc(-c2ccccc2)nc1S(=O)(=O)c1ccc(F)cc1,-15%,u,1%,-8%,-29%,-30%
Cc1cc(Oc2ccc(N)cn2)cc(C)c1Cl,-20%,25,40µM*,u,-16%,-18%
COc1cc(CCCN2CCNC[C@@H]2c2ccccc2)cc(OC)c1OC,-25%,-72*,x,15%,-6%,5%
CCCOc1ccc(C(=O)Nc2ccc(CN3CCOCC3)cc2)cc1,-13%,u,3%,u,i,u
O=C(Nc1cc(S(=O)(=O)N2CCOCC2)ccc1N1CCOCC1)c1ccc([N+](=O)[O-])s1,x,u,x,13µM*,x,-20%
C[C@H]1CN([C@@H](C)CO)C(=O)Cc2cc(NC(=O)CCC(F)(F)F)ccc2O[C@H]1CN(C)Cc1ccc(-c2ccccc2)cc1,u,99,x,u,11µM*,-25%
CCOC(=O)C(Cc1ccccc1)(Nc1ccccc1OC)C(O)c1ccc(C#N)cc1 (configuration not stated),x,-66*,x,x,x,x
O=C(CS(=O)(=O)c1ccccc1)CS(=O)(=O)c1ccccc1,x,66,x,x,x,x
O=C1Nc2ccccc2/C1=N/N=C/c1ccc(-c2ccc([N+](=O)[O-])cc2)o1,x,-83*,-8%,2%,x,0%
CS(=O)(=O)c1sc(C#N)c2c1C(=O)CC(c1ccccc1)C2 (configuration not stated),x,-104*,0.32µM*,u,x,11µM*
CC1CCN(C2CC(=O)N(c3ccccc3)C2=O)CC1 (configuration not stated),-6%,-11,28µM*,6%,-1%,-2%
O=C(c1ccc(S(=O)(=O)NCC2CCCO2)cc1)N1CCN(c2cccc(Cl)c2)CC1 (configuration not stated),x,-70*,-3%,11µM*,x,u
Cc1ccc(C(=O)Nc2ncc(Cc3ccc(SC(F)F)cc3)s2)cc1,u,-63*,-11%,10µM*,-25%,-27%
